16 compounds from PubChem BioAssay (NCI) can be followed below.

About 83,000 compounds went through this panel and 20% of them were active in at least one assay; those are over-represented in the sample as a whole.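 Negative percent growth values reflect cell death: -40 means 40% of the cells present at the start died, and -100 means all died.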 Values without a mark were called inactive. Active and inactive are the calls of the source. Rule for the calls: active = growth percent below 10; inactive = the rest.

Test systems include NCI-H23 lung; NCI-H226 lung; NCI-H322M lung; HOP-62 NSCLC; NCI-H460 lung; A549/ATCC NSCLC; 786-0 renal; COLO 205 colon.
Holding throughout (test): NCI-60 one-dose screen, 48 h (100 = growth as untreated, 0 = no growth, -100 = all killed)
Conditions in all cases: 10 µM unless noted

`COC(=O)[C@H](Cc1cn(C)cn1)NC(=O)[C@@H](NC(=O)Nc1cc(C(F)(F)F)cc(C(F)(F)F)c1)C(C)(C)C`: the growth was -64.7% [100 µM] (active) with NCI-H23 lung; 64.7% [100 µM] in the assay with NCI-H226 lung; -35.3% [100 µM] (active) in the assay on NCI-H322M lung; -84.2% [100 µM] (active) with HOP-62 NSCLC; -56.3% [100 µM] (active) with NCI-H460 lung; 14.8% [100 µM] in the assay with A549/ATCC NSCLC. Besides, the growth is -88.2% [100 µM] (active) with 786-0 renal and -74.6% [100 µM] (active) with COLO 205 colon.

With `O=C(Nc1ccc(-n2cc(-c3ccncc3)c(-c3ccc(Cl)c(O)c3)n2)cc1)Nc1ccc(Cl)c(C(F)(F)F)c1`, the growth is 3.39% (active) in the assay with NCI-H23 lung; 68.2% with NCI-H226 lung; 12% with NCI-H322M lung; -7.48% (active) with HOP-62 NSCLC; -29.3% (active) with NCI-H460 lung; 6.06% (active) in the assay with A549/ATCC NSCLC. Moreover, the values for the growth in the assay on 786-0 renal and with COLO 205 colon were -44.8% (active) and -66.5% (active), respectively.

For `O=C(NCCO)C(F)(F)F`, the growth is 109% with NCI-H23 lung; 111% with NCI-H226 lung; 105% in the assay on NCI-H322M lung; 104% in the assay on HOP-62 NSCLC; 109% in the assay with NCI-H460 lung; 98.4% in the assay on A549/ATCC NSCLC. For the same compound, the growth in the assay with 786-0 renal is 93.9%.

As to `COc1ccc2cn3c4ccc(O)cc4[nH]c(=O)c3c2c1`, the growth with NCI-H23 lung was 25.3%; with NCI-H226 lung, 54.7%; with NCI-H322M lung, 41%; with HOP-62 NSCLC it was 25.8%; in the assay on NCI-H460 lung, -48.7% (active); in the assay on A549/ATCC NSCLC, 19.3%. The growth in the assay with 786-0 renal is 24.1%.

Consider `CC(O)CCC(C)[N+](=O)[O-]` (stereo not drawn), for which the growth was 111% with NCI-H23 lung; 109% in the assay with NCI-H226 lung; 98.7% with NCI-H322M lung; 95.4% in the assay with HOP-62 NSCLC; 109% in the assay on NCI-H460 lung; 96.3% in the assay on A549/ATCC NSCLC. Moreover, the figures for the growth in the assay with 786-0 renal and in the assay on COLO 205 colon were 101% and 111%, respectively.

For `O=C(Nc1ccc(-n2cc(-c3ccncc3)c(-c3ccc(Cl)c(O)c3)n2)cc1)c1ccc(Cl)c(C(F)(F)F)c1`, the growth is -54.4% (active) with NCI-H23 lung; 89% in the assay on NCI-H226 lung; 37.2% in the assay on NCI-H322M lung; -66.1% (active) in the assay on HOP-62 NSCLC; -74.4% (active) in the assay with NCI-H460 lung; -30.3% (active) in the assay on A549/ATCC NSCLC. Besides, the growth is -94.1% (active) with 786-0 renal and -1.56% (active) in the assay with COLO 205 colon.

Take `CC(C)(C)c1ccc(OCCOC(=O)CBr)cc1`: the growth in the assay with NCI-H23 lung is 98.7%; in the assay with NCI-H226 lung it was 102%; with NCI-H322M lung, 120%; in the assay on HOP-62 NSCLC, 99.1%; with NCI-H460 lung, 102%; with A549/ATCC NSCLC it was 105%. Besides, the growth in the assay on 786-0 renal was 103%; in the assay on COLO 205 colon it was 89.1%.

`NCCCOc1cc(Cl)ccc1NC(=O)c1cc2ccccc2cc1OCCCN`: the growth in the assay with NCI-H23 lung is -62.3% (active); in the assay with NCI-H226 lung, -28.9% (active); in the assay with NCI-H322M lung, -1.29% (active); in the assay on HOP-62 NSCLC, -94.3% (active); with NCI-H460 lung it was -91% (active); in the assay with A549/ATCC NSCLC, -93.6% (active). Moreover, the growth with 786-0 renal is -89.2% (active).

Regarding `CN1NC(c2ccccc2)NN(C)C1=O`, the growth is 107% in the assay on NCI-H23 lung; 102% with NCI-H226 lung; 89.8% with NCI-H322M lung; 93.6% in the assay with HOP-62 NSCLC; 109% with NCI-H460 lung; 101% in the assay on A549/ATCC NSCLC. In the assay on 786-0 renal, the growth was 102%.

For `COc1cc(-c2nn(-c3ccc(NC(=O)c4cc(Cl)cc(Cl)c4)cc3)cc2-c2ccncc2)ccc1Cl`, the growth was 88% in the assay on NCI-H23 lung; 107% with NCI-H226 lung; 104% with NCI-H322M lung; 56.9% in the assay with HOP-62 NSCLC; 54.8% with NCI-H460 lung; 73% in the assay on A549/ATCC NSCLC. The growth with 786-0 renal was 16.7%; with COLO 205 colon, 101%.

As to `Cc1ccc(NC(=O)CCl)cc1Cl`, the growth with NCI-H23 lung was 89.2%; in the assay on NCI-H226 lung, 103%; in the assay with NCI-H322M lung, 97.1%; in the assay on HOP-62 NSCLC, 98.9%; with NCI-H460 lung, 105%; with A549/ATCC NSCLC, 106%. Besides, the growth in the assay on 786-0 renal was 117%; in the assay with COLO 205 colon, 122%.

In the case of `COc1cc(-c2nn(-c3ccc(NC(=O)c4ccc(Cl)c(Cl)c4)cc3)cc2-c2ccncc2)ccc1Cl`, the growth in the assay on NCI-H23 lung was 77.8%; in the assay with NCI-H226 lung, 88.3%; with NCI-H322M lung, 101%; in the assay on HOP-62 NSCLC it was 52.7%; in the assay with NCI-H460 lung, 48.3%; in the assay with A549/ATCC NSCLC it was 68.3%. Also, the growth in the assay on 786-0 renal is -34.5% (active); in the assay with COLO 205 colon it was 52.6%.

For the compound `COc1cc(-c2nn(-c3ccc(NC(=O)Nc4cc(C(F)(F)F)cc(C(F)(F)F)c4)cc3)cc2-c2ccncc2)ccc1Cl`, the growth was 8.45% (active) in the assay with NCI-H23 lung; 18.4% in the assay with NCI-H226 lung; 6.93% (active) in the assay with NCI-H322M lung; 12.2% in the assay with HOP-62 NSCLC; -20.6% (active) in the assay on NCI-H460 lung; 12.1% in the assay on A549/ATCC NSCLC. For the same compound, the growth in the assay on 786-0 renal is -41.4% (active); in the assay with COLO 205 colon, -89.8% (active).

In the case of `O=C(N/N=C/c1coc2ccccc2c1=O)c1cc2oc(-c3ccccc3)cc2[nH]1`, the growth in the assay on NCI-H23 lung was 113%; in the assay with NCI-H226 lung, 114%; in the assay with NCI-H322M lung, 89.4%; with HOP-62 NSCLC, 95.9%; in the assay on NCI-H460 lung, 105%; with A549/ATCC NSCLC, 105%. Further, the values for the growth with 786-0 renal and in the assay on COLO 205 colon were 106% and 94.3%, respectively.

In the case of `S=C(N/N=C/c1cc(Cl)cc(Cl)c1)NC12CC3CC(CC(C3)C1)C2`, the growth is 97.8% in the assay on NCI-H23 lung; 79.6% in the assay with NCI-H226 lung; 62.2% in the assay on NCI-H322M lung; 78.2% in the assay on HOP-62 NSCLC; 34.4% with NCI-H460 lung; 45% with A549/ATCC NSCLC. The growth is 71% in the assay with 786-0 renal and 68.8% in the assay on COLO 205 colon.

As to `COC(=O)c1cc(=O)nc(N/N=C/c2ccccc2O)s1`, the growth in the assay on NCI-H23 lung is 89%; in the assay with NCI-H226 lung it was 101%; in the assay on NCI-H322M lung, 67.2%; in the assay with HOP-62 NSCLC it was 90.7%; with NCI-H460 lung it was 94.5%; with A549/ATCC NSCLC it was 94.4%. In addition, the growth in the assay with 786-0 renal was 95.1%.
